High-throughput results from PubChem BioAssay.
This is a sample that favours compounds with a hit; in the whole collection about 13% have one here.
USP28 block: inhibitors of human USP28 deubiquitinase | 47,000 tested, 3% active | inhibition, % at 25 µM | purified USP28, Ub-rhodamine cleavage fluorescence, 30 min | AID 1645857
USP8 block: blocks human USP8 ubiquitin-rhodamine cleavage. inhibition, % at 20 µM. 47,000 tested, 4.2% active. purified USP8, Ub-rhodamine cleavage fluorescence, 30 min
USP30 block: inhibitors of human USP30 deubiquitinase; Q70CQ3; purified USP30, Ub-rhodamine cleavage fluorescence; inhibition, % at 25 µM; 47,000 tested, 5.3% active; AID 1645860
OTUD3 block: inhibitors of human OTUD3 deubiquitinase. inhibition, % at 25 µM. purified OTUD3, Ub-rhodamine fluorescence, 2 h. AID 1645858. Q5T2D3. 47,000 tested, 0.7% active
Target sequence (Q5T2D3 whole entry, looked up): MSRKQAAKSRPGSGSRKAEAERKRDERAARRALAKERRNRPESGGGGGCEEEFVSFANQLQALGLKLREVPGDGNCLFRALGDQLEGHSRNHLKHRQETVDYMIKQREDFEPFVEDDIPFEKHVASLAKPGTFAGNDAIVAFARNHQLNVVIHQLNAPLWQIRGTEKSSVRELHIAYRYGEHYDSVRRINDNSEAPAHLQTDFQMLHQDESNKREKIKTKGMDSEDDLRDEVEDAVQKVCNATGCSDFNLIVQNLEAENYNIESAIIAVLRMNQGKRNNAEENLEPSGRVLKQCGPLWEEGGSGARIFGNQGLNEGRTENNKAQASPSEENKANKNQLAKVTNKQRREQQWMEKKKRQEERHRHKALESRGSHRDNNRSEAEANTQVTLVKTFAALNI
USP17 inh: inhibitors of human USP17 deubiquitinase; inhibition, % at 50 µM; 47,000 tested, 6.5% active; purified USP17, Ub-rhodamine cleavage fluorescence, 3 h; A8MUK1
The depositor's hits bear a star; i = inactive; . = no result given. Cut-off read from the data, not from the text of the source: active = inhibition above about 30%; inactive = the rest.

SMILES	USP28 block	USP8 block	USP30 block	OTUD3 block	USP17 inh
c1ccc2c(c1)c(NCc1ccc3c(c1)OCO3)nn1cnnc21	8.5	4.3	-27.1	2.9	41.1*
CCc1ccccc1NC(=O)c1cnc2sc(C)cn2c1=O	3.0	-11.4	28.2	10.3	16.6
CCc1ccccc1NC(=O)CN1C(=O)C2CCCC2=Nc2ccccc21 (configuration not stated)	4.7	34.4*	9.9	6.1	6.6
COc1ccc(NS(=O)(=O)c2ccc3oc(SCC(=O)N(C)C4CCS(=O)(=O)C4)nc3c2)cc1 (configuration not stated)	.	1.2	.	2.1	-1.7
CC(=O)Nc1ccc(C(=O)NCC(=O)N2CCCc3ccccc32)cc1	-15.8	-2.1	-11.0	-14.9	-13.9
CCC(C(=O)Nc1ncc2c(n1)CC(c1ccc(F)cc1)CC2=O)c1ccccc1 (configuration not stated)	31.6*	19.3	33.8*	21.0	19.7
Cn1c2ccccc2c(=O)c2c(=O)n(Cc3ccccc3)c(-c3ccco3)nc21	43.8*	17.6	-21.2	1.4	58.9*
CCc1nc2c(NS(=O)(=O)c3ccc(F)cc3)cccn2n1	-53.8	-10.5	-166.8	-39.7	-40.7
COc1cccc(CNc2ccc(-c3nc(-c4ccccc4)no3)nn2)c1	-18.2	75.9*	-106.9	-14.2	23.8
Cc1cc(-c2ccc(S(=O)(=O)NC3CC3)s2)on1	3.1	0.0	3.5	-2.5	-5.2
Cc1ccc(N2CCN(Cc3ccn(C)c(=O)c3)CC2)cc1	.	1.2	.	10.6	-2.2
CCc1ccc(C2c3c(oc4ccccc4c3=O)C(=O)N2c2nncs2)cc1 (configuration not stated)	-3.8	-0.1	2.1	-5.6	51.1*
CN(Cc1ccccc1)C(=O)CCn1cnc2c(-c3ccc(F)cc3)noc2c1=O	13.9	0.1	23.3	9.1	4.5
Cc1cccc(NC(=O)CCCN2C(=O)c3cccnc3Sc3ccccc32)c1	-17.0	-11.3	-10.4	-20.6	-7.1
O=C(Nc1ccc(F)cc1)C(c1ccccc1)N1CCN(c2ccccn2)CC1 (configuration not stated)	6.6	18.8	20.1	3.9	12.9
Cc1ncc(-c2cncc(CC3CCN(S(C)(=O)=O)CC3)n2)n1C	5.1	17.3	9.4	11.6	5.0
COc1ccc(C(C(=O)NC2CCCCC2)N(Cc2ccccc2Cl)C(=O)c2ccco2)cc1OC (configuration not stated)	-35.5	-60.7	-127.9	-24.8	17.6
O=C(Cn1c(=O)n(CC(=O)NC2CCCC2)c(=O)c2ccccc21)Nc1cc(Cl)ccc1Cl	34.3*	31.6*	64.8*	27.6	42.5*
Cc1nc(N2CCCC2)ncc1C(=O)Nc1ccc(Cl)cc1	15.5	1.1	5.3	2.3	44.8*
CCC(=O)Nc1nc2cc(NC(=O)Nc3cc(C)cc(C)c3)ccc2s1	25.8	60.1*	48.2*	30.5*	19.3
CCOC(=O)c1ccc(NC(=O)C[n+]2cc(-c3ccc(Cl)cc3)n3c2CCC3)cc1	34.8*	5.5	51.4*	23.8	8.9
CCCCC/C=C/C=C/C(=O)OC1C(O)CC(c2ccc3c(c2O)C(=O)c2c(O)cc4cc(C)cc(O)c4c2C3=O)OC1C (configuration not stated)	36.5*	57.4*	26.5	25.3	87.6*
O=C(Cn1ccc2ccc(N3CCOCC3)nc21)NCc1ccc(F)cc1F	-110.4	-75.2	-376.6	-100.5	-82.4
COc1cc(NC(=O)c2cc(CN3CCOCC3)on2)cc(OC)c1	53.8*	7.7	2.9	2.6	0.4
Cc1cccc(C(=O)Nc2cccc(SC(C(=O)Nc3ccc(Cl)c(C(=O)O)c3)c3ccccc3)c2)c1 (configuration not stated)	44.3*	43.9*	47.4*	20.8	80.4*
SMILES	USP28 block	USP8 block	USP30 block	OTUD3 block	USP17 inh
CCCCCCCc1cc(OC(=O)c2c(CCCCCCC)cc(O)cc2O[C@@H]2O[C@H](CO)[C@@H](O)[C@H](O)[C@H]2O)cc(O)c1C(=O)O	102.0*	99.3*	110.5*	101.5*	102.2*
CCCC(=O)Nc1nc2ccc(CCC(=O)NCc3ccccc3)cc2s1	2.1	10.0	-15.9	-1.6	4.0
O=C(Cn1c(SCCOc2ccccc2)nc2ccccc21)NC1CC1	-3.3	-3.9	2.6	1.0	23.7
CCc1ccc(CN(C)C(=O)c2ccc(NS(=O)(=O)c3ccc(F)c(F)c3)cc2)cc1	24.4	18.5	41.3*	9.2	26.7
COc1cc2c(c3oc(=O)c4c(c13)CCC4)CCC(C)(C)O2	13.1	11.6	8.8	0.0	20.2
O=C1OC2CC1N(C(=O)/C=C/c1ccc3c(c1)OCO3)C2 (configuration not stated)	9.2	-7.2	20.8	12.3	3.0
O=C(Cn1cccc(S(=O)(=O)N2CCCCCC2)c1=O)Nc1ccc(F)cc1	-18.1	16.5	5.4	-71.9	42.0*
Cc1ccc(S(=O)(=O)CCc2nc(-c3ccc(N4CCC(C)CC4)cc3)no2)cc1	6.5	25.6	45.0*	-0.1	.
COc1ccc(-n2nnc(C(=O)Nc3ccc(F)cc3)c2C)cc1	3.9	2.2	16.9	11.6	50.2*
COc1ccccc1C(=O)N1CCc2[nH]c3ccc(F)cc3c2C1	-187.6	-58.2	i	-188.9	-164.6
O=C(Nc1cnc(N2CCCCCC2)nc1)c1cccc(F)c1	24.3	16.0	1.1	-0.5	-22.3
Cc1ccc(-n2nnc(C(=O)Nc3ccccc3F)c2C)cc1C	.	2.1	.	4.4	56.1*
CC(=O)Nc1ccc(NC(=O)Nc2ccc(F)cc2)cc1	19.0	1.8	30.3*	7.4	33.8*
Cc1nc(SCc2ccc(C(=O)O)cc2)nc2c1CCCC2	14.3	25.4	16.7	14.9	17.2
Cc1c(C)n(-c2ccccc2)c2ncn(CC(=O)NC(C)c3ccccc3)c(=O)c12 (configuration not stated)	15.3	20.4	74.6*	45.4*	.
O=C(Nc1ccc2c(c1)OCO2)c1cc(-c2ccco2)on1	30.3*	7.0	-17.9	17.4	44.3*
CC(C)(C)c1cc(C(=O)N2CCC[C@H](C(=O)c3ccc(F)cc3)C2)n[nH]1	14.8	12.2	17.9	15.6	8.8
O=C(Cn1cc(-c2ccccc2)c2ncn(C3CC3)c(=O)c21)Nc1ccc2c(c1)OCO2	-22.2	-7.7	-422.9	-160.6	-23.3
CC(Nc1ncnc2sccc12)c1ccccn1 (configuration not stated)	-0.1	-13.9	-18.8	11.9	-4.2
Cc1nc2cc(C(=O)N3CCCC(c4nc(-c5cccnc5)n[nH]4)C3)ccc2n1C (configuration not stated)	-211.3	-92.4	i	-195.2	-159.8
Cc1ccc2nc3c(cc(C(=O)N4CCCC(C)C4)n3Cc3ccccc3)c(=O)n2c1 (configuration not stated)	.	-1.5	.	-5.9	-11.3
CSCC[C@H](NC(=O)OC(C)(C)C)C(=O)N1CCC(C(=O)N[C@H](C(=O)Nc2ccc(F)cc2F)C(C)C)CC1	-60.5	-25.3	-208.6	-55.7	-58.6
Cc1ccc(Nc2nc(N)nc(CN3CCN(c4ccccc4)CC3)n2)c(C)c1	9.8	15.4	15.2	9.5	2.5
Cc1cc(C)nc(N2CCC(N(Cc3cccnc3)C(=O)c3ccc4c(c3)OCO4)CC2)n1	-25.2	-6.6	-63.7	-23.1	-24.0
O=C(NCc1ccc2c(c1)OCO2)c1cc(-c2cc(Cl)ccc2O)n[nH]1	25.7	50.4*	77.3*	6.7	28.5
